Hits are enriched below; roughly 2.4% of the tested compounds scored in any of these assays.
AmpC det inh: blocks E. coli AmpC beta-lactamase in presence of detergent | P00811 | purified AmpC, nitrocefin hydrolysis with detergent | AID 584 | Potency, µM (titrated, usually from 28.7 µM) | 0.09% of 71,000 active; active = well fitted curve in the direction sought with a large enough effect; inconclusive = small, poorly fitted or top-dose-only effect
Target sequence (P00811 whole entry, looked up): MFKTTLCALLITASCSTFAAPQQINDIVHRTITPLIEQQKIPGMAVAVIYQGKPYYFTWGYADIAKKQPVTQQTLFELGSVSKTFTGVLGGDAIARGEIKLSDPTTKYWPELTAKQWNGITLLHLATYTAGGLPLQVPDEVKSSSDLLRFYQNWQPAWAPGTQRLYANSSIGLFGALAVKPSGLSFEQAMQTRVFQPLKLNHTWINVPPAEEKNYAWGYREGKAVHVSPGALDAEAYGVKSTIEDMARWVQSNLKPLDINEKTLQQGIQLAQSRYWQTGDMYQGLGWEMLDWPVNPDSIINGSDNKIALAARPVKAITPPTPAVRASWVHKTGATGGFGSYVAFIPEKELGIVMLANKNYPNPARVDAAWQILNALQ
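E. coli AmpC (5.3 nM) in 20 mM phosphate pH 7.0 with 0.01% Triton X-100, preincubated 15 min RT with compound; nitrocefin (2 uL of 800 uM stock) hydrolysis followed by 480 nm absorbance every 20 s over 4 min.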
LT uptake inh: anthrax lethal toxin internalization inhibition; Cells, anthrax lethal toxin internalization, FRET ratio (460/530); Potency, µM (top dose mostly 40 µM), hits mostly inhibitors; 0.67% of 70,000 active; AID 912; also: nearly all actives have a fitted effect of over 50% in size
SmPrx2 inh: inhibitors of Schistosoma mansoni peroxiredoxin 2; S. mansoni Prx2 activity coupled to TGR/GSH (TGR is thioredoxin glutathione reductase), NADPH fluorescence loss, qHTS; 0.07% of 65,000 active; Potency, µM
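Coupled assay in which S. mansoni TGR passes NADPH reducing equivalents via glutathione to Prx2, which reduces H2O2. Compounds were preincubated 15 min at room temperature with 25 nM TGR/50 nM Prx2 mix. Kinetic NADPH fluorescence loss (ex 365/em 450 nm) was monitored.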
AmpC nodet inh: AmpC beta-lactamase inhibition, detergent-free assay | P00811 | AmpC nitrocefin hydrolysis, absorbance 480 nm, no detergent | Potency, µM (doses to about 28.7 µM) | 1.8% of 71,000 active | AID 585
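AmpC, 20 mM phosphate pH 7.0; 15 min cpd preinc, RT; start with nitrocefin (800 uM stock); A480 kinetic read, 20 s intervals, 4 min. No-enzyme wells = negative control.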
Each line names hits and unclear results; the compound was inactive in the other large screens; ! = not active in a repeat; [ ] = another dose, or the depositor's remark. Unless noted, calls follow the shape of the full dose curve.

C=CC1=C(C)C2=NC1=CC1=NC(=CC3=NC(=CC4=NC(=C2)C(C)=C4CCC(=O)O)C(CCC(=O)O)=C3C)C(C=C)=C1C.[Zn]	LT uptake inh 16µM
CCNC(C)(C)[C@@H](SS)c1ccc(Br)cc1	none
CC1(C)N=C(N)N=C(N)N1c1cccc(CSc2ccccc2)c1	none
O=C(c1ccc(-c2ccccc2)cc1)N1CCN(c2nc3ccccc3o2)CC1	AmpC nodet inh 4µM[single pt active]
CC1(C)CCC(C)(C)c2c1ccc(O)c2Cc1c(O)ccc2c1C(C)(C)CCC2(C)C	LT uptake inh inconclusive
CNCCCCCCCCSc1nc(C(C)C)ccc1C(=O)c1cccs1	LT uptake inh inconclusive
Cc1cc(NC(=O)CSc2nc(-c3ccc(F)cc3)cs2)no1	none
C[C@@]12C[C@H](O)[C@@H]3[C@H](CCC4=CC(=O)CC[C@]43C)[C@H]1CC[C@@H]2c1csc(N)n1	none
CCc1ccc(C2C(C#N)=C(N)SC(N)=C2C#N)s1	LT uptake inh 10µM
COc1cccc(-c2nccc(-n3ccnc3)n2)c1	AmpC det inh 13µM, LT uptake inh inconclusive, AmpC nodet inh 10µM
Nc1ncnc2nc[nH]c12.Nc1ncnc2nc[nH]c12.[Cl][Pt]([Cl])([Cl])[Cl]	none
CCOC(=O)c1ccc(NC(=O)C2CCN(S(=O)(=O)c3ccccc3)CC2)cc1	LT uptake inh 3.98µM
C=C(CC(=O)O)C(=O)O (tested in a mixture with another compound)	none
COc1ccc(S(=O)(=O)Cc2ccc(C(=O)NCc3cccnc3)o2)cc1	AmpC nodet inh 4µM[single pt active]
CCSC1(SCC)N=C(N)C2(C#N)C(c3ccc(OC)c(OC)c3OC)C12C#N (stereo not drawn)	LT uptake inh 10µM
Cc1nnc2ccc(N3CCN(C)CC3)nn12	none (no result: SmPrx2 inh)
Cc1nc2cc(-c3cccc(F)c3)nn2c(C)c1CCC(=O)NC(C)CCc1ccco1 (stereo not drawn)	LT uptake inh inconclusive (no result: SmPrx2 inh)
COc1ccc(CCNC(=O)CSc2ncnc3c2oc2ccccc23)cc1OC	none
COc1ccc(OC)c(NC(=O)c2nnn(CCc3ccccc3)c2N)c1	AmpC nodet inh 4µM[single pt active]
CC(N)=O	none (no result: LT uptake inh)
CCCS(=O)(=O)N1CCC(C(=O)N2CCN(Cc3ccccc3)CC2)CC1	none
Cc1nc2ccccc2c2oc(C(=O)N3CCc4ccccc4C3)cc12	LT uptake inh 10µM
CC(Oc1ccc(Cl)cc1Cl)C(=O)Nc1ccncc1 (stereo not drawn)	LT uptake inh 7.9µM
C[C@@H](COc1ccc(/C=C\c2ccccc2)cc1)[N+](C)(C)C	LT uptake inh inconclusive
COc1ccc(S(=O)(=O)Cc2ccc(C(=O)NCc3ccc(F)cc3)o2)cc1	LT uptake inh inconclusive, AmpC nodet inh 4µM[single pt active]
CCOc1ccc(Cn2nnc(C(=O)NCc3ccc(OC)cc3)c2N)cc1	AmpC nodet inh 4µM[single pt active]
CCOC(=O)N1CCN(c2c(NCc3ccccn3)c(=O)c2=O)CC1	AmpC nodet inh 4µM[single pt active]
O=C(O)[C@H]1C2c3ccccc3C(c3ccccc32)[C@@H]1C(=O)NCC1CC1	none
C/C(=C\C(=O)c1ccncc1)Nc1ccccc1O	LT uptake inh 2.5µM (no result: SmPrx2 inh)
O=C(C1CCCN1S(=O)(=O)c1cccc2cccnc12)N1CCc2ccccc21 (stereo not drawn)	none
COc1ccc(C[C@@H]2NC[C@H](O)[C@H]2OC(C)=O)cc1	LT uptake inh inconclusive
CCc1nc2ccccc2c(C(=O)OCC(=O)Nc2ccc(S(=O)(=O)N3CCOCC3)cc2)c1C	LT uptake inh 13µM
Nc1nc2ccc(S(=O)(=O)c3ccc4nc(N)sc4c3)cc2s1	AmpC nodet inh 13µM
CC(C)CO/N=C1/C[C@@H](O)[C@@H](O)[C@@H]2[C@@H]3C(=O)N(C(C)(C)C)C(=O)[C@H]3CC[C@@H]12	none (no result: AmpC det inh, SmPrx2 inh, AmpC nodet inh)
CCn1cc(C(=O)N2CC(C)CC(C)C2)c(=O)c2cc(S(=O)(=O)N(C)C)ccc21 (stereo not drawn)	none
CN1CCC[C@@H]1c1cccnc1.O=C(O)c1ccccc1O.O=C([OH2+])c1ccccc1O.O=C([OH2+])c1ccccc1O.[Mn]	LT uptake inh inconclusive
CN1CCN(c2ccnc(-c3ccc(N(C)C)cc3)n2)CC1	none
O=C(CCCn1c(=O)[nH]c2ccccc2c1=O)NC1CCCCCC1	none
O=C1c2ccccc2C(Nc2cccnc2)N1Cc1ccc2c(c1)OCO2 (stereo not drawn)	AmpC nodet inh 3.2µM[single pt active]
CCCOc1cccc(C(=O)Nc2cccc(NC(=O)c3ccco3)c2)c1	LT uptake inh 5µM (no result: SmPrx2 inh)
CCN1CCCC1CNC(=O)C1CCN(Cc2nc(-c3cccc(Br)c3)oc2C)CC1 (stereo not drawn)	LT uptake inh 6.3µM
COC(=O)c1nnn(Cc2ccccc2)c1N	none
CC(C)(C)NC(=O)c1ccc(NC(=O)C2COc3ccccc3O2)cc1 (stereo not drawn)	none
Cc1nn(-c2ccccc2)c2nc(N)c(C#N)c(-c3ccc(F)cc3)c12	LT uptake inh 5µM (no result: SmPrx2 inh)
Cc1cc(C)n(-c2ccc(C(=O)OCC(=O)c3ccc(Br)s3)cc2)n1	AmpC nodet inh 13µM[single pt active]
Cc1nnc2ccc(N3CCC(C(N)=O)(N4CCCCC4)CC3)nn12	AmpC nodet inh 4µM[single pt active]
O=C(NC1CCCc2ccccc21)C1CCC(CNc2c(N3CCOCC3)c(=O)c2=O)CC1 (stereo not drawn)	LT uptake inh inconclusive, AmpC nodet inh 3.2µM[single pt active]
OC[C@@H]1O[C@@H](n2cnc3c(SCc4ccccc4)ncnc32)[C@@H](O)[C@H]1O	LT uptake inh inconclusive
CCC/C=C(\CCC)C(NC(=O)c1ccc(C(F)(F)F)cc1)c1ccccc1 (stereo not drawn)	AmpC nodet inh 20µM[single pt active]
NC(N)=N/N=C\c1ccc(O)c(C(=O)O)c1	none
CC(C)CC(NS(=O)(=O)c1ccc2c(c1)oc(=O)n2C)C(=O)NCc1cccnc1 (stereo not drawn)	AmpC nodet inh 4µM[single pt active]
Cc1ccc(-c2nnn(CC(=O)N(c3cccc(F)c3)C(C(=O)NC3CCCC3)c3ccco3)n2)o1 (stereo not drawn)	AmpC nodet inh 12.6µM
Cc1nn(-c2ccccc2)c(Cl)c1C(=O)N1CCN(c2ncnc3c2cnn3-c2ccccc2)CC1	LT uptake inh 6.3µM
C=CCOC(=O)C1=C(C)Nc2nnnn2C1c1cc(OC)ccc1OC (stereo not drawn)	none
CSc1ccc(C2Nc3ccccc3-c3cc(C)nn32)cc1 (stereo not drawn)	LT uptake inh 13µM
COCc1cc(C)nc(N2CCOCC2)c1C#N	AmpC nodet inh 4µM[single pt active] (no result: SmPrx2 inh)
COc1ccccc1CN(Cc1cc2c(C)ccc(C)c2[nH]c1=O)Cc1nnnn1Cc1ccco1	LT uptake inh 16µM
CCOC(=O)CNC(=O)C(Cc1ccccc1)NS(=O)(=O)c1ccc2c(c1)CCC(=O)N2 (stereo not drawn)	none
